Inconclusive results are not listed. Entries that show only a call come without a potency. Active and inactive are the calls of the source. Calls come from the whole dose curve. Numbered stars: 1 amine (or outer) side, 2 acyl side, 3 side chain; on linkers, the order of the positions; unused ones are H or OH. Square brackets hold non-standard residues; d marks the D form. Side chains are listed from the residue outwards. Peptide text beside a SMILES is read from it. * marks the point of attachment. Ethylenediamine = C(CN[*:2])N[*:1]; Hyp = O=C(O)[C@@H]1C[C@@H](O)CN1; Phg = N[C@H](C(=O)O)c1ccccc1; CO = O=C([*:1])[*:2]; Bn = c1ccc(C*)cc1

This passage reports Potency and outcome results from PubChem BioAssay (NCATS).

This test is described as follows: Primary qHTS for inhibitors of MERS-S pseudo-typed particle cell entry (AID 1479149). Note: nearly all actives have a fitted effect of over 60% in size. Conditions: MERS-S pseudotyped particle entry, luciferase; series mostly up to 57.1 µM.
Take `C[C@H](NCCc1ccc(O)cc1)[C@H](O)c1ccc(O)cc1`: the Potency entry is “inactive”. Take `CCOC(=O)[C@H](C)C[C@@H](Cc1ccc(-c2ccccc2)cc1)NC(=O)CCC(=O)O`: the Potency entry was “inactive”.

For `C[N+]1(C)C2CC[C@H]1CC(OC(=O)C(O)c1ccccc1)C2` (some centres undefined), the Potency entry is “inactive”.

As to `CCC(=O)Oc1ccc2c(c1)CC[C@@H]1[C@H]2CC[C@]2(C)[C@@H](OC(=O)CC)CC[C@@H]12`, the Potency entry was “inactive”. On the same count and under the same terms, to `CCN1CCCC1CNC(=O)c1cc(S(=O)(=O)CC)ccc1OC` (centres undefined) belongs “inactive”; to `CC(=O)O[C@]1(C(C)=O)CC[C@H]2[C@@H]3C[C@H](C)C4=CC(=O)C=C[C@]4(C)[C@@]3(F)[C@@H](O)C[C@@]21C`, “inactive”; to `NCCCC[C@@H]1NC(=O)[C@@H](Cc2c[nH]c3ccccc23)NC(=O)[C@H](c2ccccc2)NC(=O)[C@@H]2C[C@@H](OC(=O)NCCN)CN2C(=O)[C@H](Cc2ccccc2)NC(=O)[C@H](Cc2ccc(OCc3ccccc3)cc2)NC1=O` (cyclo([Hyp]([CO-Ethylenediamine])[Phg][dW]KY(Bn)F)), “inactive”.

With `CCCCOC(=O)C(=O)Nc1cccc(-c2nn[nH]n2)c1`, the Potency result was “inactive”. Still for that read-out and setting: then `CCCCC/C=C\C/C=C\C/C=C\CCCCC(=O)O`, with “inactive”. Same read-out and setting: then `Cc1ncc([N+](=O)[O-])n1CCOC(=O)c1ccccc1`, with “inactive”; and `CCOC(=O)COc1ccc2c(=O)cc(-c3ccccc3)oc2c1`, with “inactive”. Same read-out and setting: then `NC(=O)[C@H]1O[C@@H](O)[C@H](O)[C@@H](O)[C@@H]1O`, with “inactive”; and `C[C@@H]1CCC[C@H](C)N1NC(=O)c1ccc(Cl)c(S(N)(=O)=O)c1`, with “inactive”. Consider `C=C[C@@H]1C[C@]1(NC(=O)[C@@H]1C[C@@H]2CN1C(=O)[C@H](C(C)(C)C)NC(=O)O[C@@H]1C[C@H]1CCCCCc1nc3ccc(OC)cc3nc1O2)C(=O)NS(=O)(=O)C1CC1`, for which the Potency entry is “inactive”. `C=CC[N@@+]12CC[C@]34c5ccccc5N5/C=C6\C7N(/C=C(\C53)[C@@H](C[C@@H]41)/C(=C/CO)C2)c1ccccc1[C@@]71CC[N@@+]2(CC=C)C/C(=C\CO)[C@@H]6C[C@@H]12` (some centres undefined): the Potency entry was “inactive”. On the same count and under the same terms, then `CC(C)CN(C[C@@H](O)[C@H](Cc1ccccc1)NC(=O)O[C@H]1CCOC1)S(=O)(=O)c1ccc(N)cc1`, with “inactive”. Still for that read-out and setting: to `OC[C@H]1O[C@@H](O)[C@H](O)[C@@H](O)[C@@H]1O` belongs “inactive”; to `CCCCCCCCCCCCCC(=O)OCC(COP(=O)([O-])OCC[N+](C)(C)C)OC(=O)CCCCCCCCCCCCC` (centres undefined), “inactive”; to `C[C@H]1C[C@@H]2[C@H]([C@@H](O)C[C@@]3(C)[C@H]2CC[C@]3(O)C(=O)COC(=O)CCC(=O)O)[C@@]2(C)C=CC(=O)C=C12`, “inactive”. For `CC(C)(CO)C(O)C(=O)NCCCC(=O)O` (centres undefined), the Potency result is “inactive”. On the same count and under the same terms, to `COC(F)(F)C(Cl)Cl` belongs “inactive”.

On to `C[N+](C)(C)CCOP(=O)([O-])OP(=O)(O)OC[C@H]1OC(n2ccc(N)nc2=O)[C@H](O)[C@@H]1O` (some centres undefined), for which the outcome was “inactive [at 0.573 µM]”. For the molecule `C[C@H]1O[C@]2(CS1)CN1CCC2CC1`, the Potency result is “inactive”. Still for that read-out and setting: then `CCCCc1cc2c(=O)c(C(=O)OC)c[nH]c2cc1OCc1ccccc1`, with “inactive”; and `O=C(Cn1c(=O)sc2ccc(Cl)cc21)N1CCN(CCO)CC1`, with “inactive”. On the same count and under the same terms, to `CCCCCc1ccc(C)cc1O` belongs “inactive”; to `CC1(C)S[C@@H]2[C@H](NC(=O)[C@H](N)c3ccccc3)C(=O)N2[C@H]1C(=O)OCOC(=O)[C@@H]1N2C(=O)C[C@H]2S(=O)(=O)C1(C)C`, “inactive”. Same read-out and setting: then `O=[N+]([O-])c1ccc(/C=C/c2cccc(CO)n2)o1`, with “inactive”; and `CN(C)CC(c1ccc(O)cc1)C1(O)CCCCC1` (centres undefined), with “inactive”.

As for `FC(F)OC(Cl)C(F)(F)F` (centres undefined), the Potency entry is “inactive”. The same measure, in the same setting: to `Cc1cc(Nc2ccccc2C(=O)O)ccc1Cl` belongs “inactive”; to `CCCCCCCCCC(=O)OCCN1CCN(CC/C=C2/c3ccccc3Sc3ccc(Cl)cc32)CC1`, “inactive”; to `CC(=O)c1cc2cccc(OCC(O)CNC(C)C)c2o1` (centres undefined), “inactive”.

For the molecule `CC[C@H]1OC(=O)C[C@@H](OC(C)=O)[C@H](C)[C@@H](O[C@@H]2O[C@H](C)[C@@H](O[C@H]3C[C@@](C)(O)[C@@H](OC(=O)CC(C)C)[C@H](C)O3)[C@H](N(C)C)[C@H]2O)[C@@H](CC=O)C[C@@H](C)C(=O)/C=C/C(C)=C/[C@@H]1CO[C@@H]1O[C@H](C)[C@@H](O)[C@@H](OC)[C@H]1OC`, the Potency entry was “inactive”. Still for that read-out and setting: to `CCC1(C)OC(=O)N(C)C1=O` (centres undefined) belongs “inactive”; to `CC=CC1=C(C(=O)O)N2C(=O)[C@@H](NC(=O)[C@H](N)c3ccc(O)cc3)[C@H]2SC1`, “inactive”; to `O=C(N[C@H]1CCS[C@H]2CCC[C@@H](C(=O)O)N2C1=O)[C@@H](S)Cc1ccccc1`, “inactive”. For the molecule `Nc1nc2c(c(=O)[nH]1)N(C=O)C(CNc1ccc(C(=O)N[C@@H](CCC(=O)O)C(=O)O)cc1)CN2` (some centres undefined), the outcome is “inactive [at 0.573 µM]”. As to `COCC1=C(C(=O)OC(C)OC(=O)OC(C)C)N2C(=O)[C@@H](NC(=O)/C(=N/OC)c3csc(N)n3)[C@H]2SC1` (some centres undefined), the Potency entry is “inactive”.
